{"source": "the supplement of paper PMC13380429", "data": [{"system": "Vero E6 infected with SARS-CoV-2", "test": "morphology score (similarity to uninfected cells); higher = more like uninfected cells", "settings": "24 h", "values": [{"compound": "C=C1C[C@@]2(O)O[C@@]3(C[C@H]2C(C)C)[C@@H](C)CC[C@@H]13", "note": "[curcumol] (10 µM)", "morphology score": 0.157}, {"compound": "c1ccc(-c2oc3ncnc(NC[C@@H]4CCCO4)c3c2-c2ccccc2)cc1", "note": "(10 µM)", "morphology score": 0.0044}, {"compound": "C[C@]12C=CC(=O)C=C1CC[C@@H]1[C@@H]2C(=O)C[C@@]2(C)[C@H]1CC[C@]2(O)C(=O)CO", "note": "[prednisone] (10 µM)", "morphology score": -0.177}, {"compound": "O=C1NC(=O)c2cc(Nc3ccccc3)c(Nc3ccccc3)cc21", "note": "(10 µM)", "morphology score": 0.39}, {"compound": "COc1ccc(C2=N[C@@H](c3ccc(Cl)cc3)[C@@H](c3ccc(Cl)cc3)N2C(=O)N2CCNC(=O)C2)c(OC(C)C)c1", "note": "[nutlin-3] (0.833333 µM)", "morphology score": 0.101}, {"compound": "COc1ccc2c(c1)C(C(=O)N(Cc1ccc(N(C)C)cc1)c1ccc(C(C)C)cc1)CCC2", "note": "(stereo not drawn) (10 µM)", "morphology score": 0.106}, {"compound": "OCC(CO)N[C@H]1C[C@](O)(CO)[C@@H](O)[C@H](O)[C@H]1O", "note": "[voglibose] (10 µM)", "morphology score": -0.105}, {"compound": "Fc1ccccc1-c1nc2ccn(Cc3ccc(-c4ccc(C(F)(F)F)cc4C(F)(F)F)nn3)cc-2n1", "note": "[tegobuvir] (10 µM)", "morphology score": 0.081}, {"compound": "Cc1ccc(NC(=O)C(C)C)cc1C1CCN(Cc2ccc(Oc3ccc(F)c(F)c3)cc2)CC1", "note": "(0.833333 µM)", "morphology score": 0.375}, {"compound": "CN(CCOc1ccc(C[C@H](Nc2ccccc2C(=O)c2ccccc2)C(=O)O)cc1)c1ccccn1", "note": "(10 µM)", "morphology score": 0.317}, {"compound": "Cc1cc(-c2nc(C(=O)Nc3cn(C4CCOCC4)nc3C(N)=O)co2)ccn1", "note": "(10 µM)", "morphology score": -0.166}, {"compound": "CCCCCOc1ccc(-c2ccc(-c3ccc(C(=O)N[C@H]4C[C@@H](O)[C@@H](O)NC(=O)[C@@H]5[C@@H](O)[C@@H](C)CN5C(=O)[C@H]([C@@H](C)O)NC(=O)[C@H]([C@H](O)[C@@H](O)c5ccc(O)cc5)NC(=O)[C@@H]5C[C@@H](O)CN5C(=O)[C@H]([C@@H](C)O)NC4=O)cc3)cc2)cc1", "note": "[anidulafungin] (10 µM)", "morphology score": -0.164}, {"compound": "C[C@]12CC[C@H](O)C[C@H]1CC[C@@H]1[C@@H]2C[C@@H](O)[C@]2(C)[C@@H](C3=CC(=O)OC3)CC[C@]12O", "note": "[digoxigenin] (0.833333 µM)", "morphology score": -0.000579}, {"compound": "O[C@@H]1CO[C@H]2[C@@H]1OC[C@@H]2O", "note": "[isosorbide] (10 µM)", "morphology score": 0.0141}, {"compound": "NCCCS(=O)(=O)O", "note": "[tramiprosate] (10 µM)", "morphology score": 0.072}, {"compound": "C[C@H](Oc1cc(-c2cnn(C3CCNCC3)c2)cnc1N)c1c(Cl)ccc(F)c1Cl", "note": "[crizotinib-(S)] (0.833333 µM)", "morphology score": 0.602}, {"compound": "Cc1ncc(NC(=O)c2ccc(CN3CCN(C)CC3)c(C(F)(F)F)c2)cc1Nc1nccc(-c2cccnc2)n1", "note": "[flumatinib] (10 µM)", "morphology score": 0.306}, {"compound": "Oc1noc2c1CCNC2", "note": "[gaboxadol] (10 µM)", "morphology score": 0.0535}, {"compound": "CN1CCN(C(c2ccccc2)c2ccc(Cl)cc2)CC1", "note": "(stereo not drawn) [chlorcyclizine] (10 µM)", "morphology score": 0.134}, {"compound": "N[C@@H](CCNCc1ccc(Cl)cc1)C(=O)N1CCCCC1", "note": "(10 µM)", "morphology score": -0.159}, {"compound": "O=C1S/C(=C\\c2ccc(OCc3cccc(B(O)O)c3)cc2)C(=O)N1Cc1ccc(F)cc1", "note": "(10 µM)", "morphology score": 0.0573}, {"compound": "N[C@@H](C(=O)O)[C@@H](OCc1ccccc1)C(=O)O.N[C@H](C(=O)O)[C@H](OCc1ccccc1)C(=O)O", "note": "(10 µM)", "morphology score": 0.0333}, {"compound": "O=C1c2ccccc2C(=O)C1c1ccc(Br)cc1", "note": "[bromindione] (10 µM)", "morphology score": 0.204}, {"compound": "N[C@@H](Cc1ccc(O)cc1)C(=O)NCC(=O)NCC(=O)O", "note": "(10 µM)", "morphology score": -0.0946}, {"compound": "NCC(=O)N1C[C@H](NC(=O)c2ccccc2)C[C@H]1C(=O)O", "note": "[danegaptide] (10 µM)", "morphology score": 0.0415}, {"compound": "CC(=O)S[C@@H]1CC2=CC(=O)CC[C@]2(C)[C@H]2CC[C@@]3(C)[C@@H](CC[C@@]34CCC(=O)O4)[C@H]12", "note": "[spironolactone] (10 µM)", "morphology score": 0.291}, {"compound": "C1=C2CCCN[C@H]2[C@@H]2C[C@H]1[C@H]1CCCCN1C2", "note": "[aloperine] (10 µM)", "morphology score": 0.199}, {"compound": "CCOCc1cc(OC)c(-c2ccc(C[C@H](NC(=O)c3c(F)cccc3F)C(=O)O)cc2)c(OC)c1", "note": "[firategrast] (10 µM)", "morphology score": -0.05}, {"compound": "O=C(OCCN1CCOCC1)C1(c2ccccc2)CCCCC1", "note": "(10 µM)", "morphology score": -0.00229}]}, {"system": "Vero E6 infected with SARS-CoV-2", "test": "SARS-CoV-2 infection rate relative to infected DMSO; higher = more infection, active = 60 or less", "settings": "24 h", "values": [{"compound": "CC(=O)c1ccc2c(c1)N(CCCN1CCN(CCO)CC1)c1ccccc1S2", "note": "[acetophenazine] (10 µM)", "SARS-CoV-2 infection rate": "96.5% (inactive)"}, {"compound": "Cc1nc2c(OCc3ccccc3)cccn2c1CC#N", "note": "(10 µM)", "SARS-CoV-2 infection rate": "110% (inactive)"}, {"compound": "Nc1nc(=O)n([C@H]2C[C@H](O)[C@@H](CO)O2)cc1Cl", "note": "[cytochlor] (10 µM)", "SARS-CoV-2 infection rate": "102% (inactive)"}, {"compound": "CCCCCC(O)CCCC(=O)O", "note": "(stereo not drawn) (10 µM)", "SARS-CoV-2 infection rate": "103% (inactive)"}, {"compound": "CC[C@H](C)C[C@H](C)CCCCCCCCC(=O)N[C@H]1C[C@@H](O)[C@@H](NCCN)NC(=O)[C@@H]2[C@@H](O)CCN2C(=O)[C@H]([C@H](O)CCN)NC(=O)[C@H]([C@H](O)[C@@H](O)c2ccc(O)cc2)NC(=O)[C@@H]2C[C@@H](O)CN2C(=O)[C@H]([C@@H](C)O)NC1=O", "note": "[caspofungin] (10 µM)", "SARS-CoV-2 infection rate": "108% (inactive)"}, {"compound": "CCc1c2c(nc3ccc(O)cc13)-c1cc3c(c(=O)n1C2)COC(=O)[C@]3(O)CC", "note": "(0.833333 µM)", "SARS-CoV-2 infection rate": "116% (inactive)"}, {"compound": "O=S(=O)(c1cccc2c(O)nccc12)N1CCCNCC1", "note": "[hydroxyfasudil] (10 µM)", "SARS-CoV-2 infection rate": "108% (inactive)"}, {"compound": "C=CC(=O)Nc1cccc(Nc2nc(Nc3ccc(Oc4ccnc(C(=O)NC)c4)cc3)ncc2F)c1", "note": "(0.833333 µM)", "SARS-CoV-2 infection rate": "110% (inactive)"}, {"compound": "CN1CCc2c(c3ccccc3n2Cc2ccccc2)C1", "note": "[mebhydrolin] (10 µM)", "SARS-CoV-2 infection rate": "104% (inactive)"}, {"compound": "OC[C@H]1O[C@@H](Oc2cc(O)cc(/C=C/c3ccc(O)cc3)c2)[C@H](O)[C@@H](O)[C@@H]1O", "note": "[polydatin] (10 µM)", "SARS-CoV-2 infection rate": "104% (inactive)"}, {"compound": "CC/C(=C(/CC)c1ccc(O)cc1)c1ccc(O)cc1", "note": "[diethylstilbestrol] (10 µM)", "SARS-CoV-2 infection rate": "102% (inactive)"}, {"compound": "C=C1C[C@@]2(O)O[C@@]3(C[C@H]2C(C)C)[C@@H](C)CC[C@@H]13", "note": "[curcumol] (10 µM)", "SARS-CoV-2 infection rate": "106% (inactive)"}, {"compound": "c1ccc(-c2oc3ncnc(NC[C@@H]4CCCO4)c3c2-c2ccccc2)cc1", "note": "(10 µM)", "SARS-CoV-2 infection rate": "106% (inactive)"}, {"compound": "C[C@]12C=CC(=O)C=C1CC[C@@H]1[C@@H]2C(=O)C[C@@]2(C)[C@H]1CC[C@]2(O)C(=O)CO", "note": "[prednisone] (10 µM)", "SARS-CoV-2 infection rate": "108% (inactive)"}, {"compound": "O=C1NC(=O)c2cc(Nc3ccccc3)c(Nc3ccccc3)cc21", "note": "(10 µM)", "SARS-CoV-2 infection rate": "72% (inactive)"}, {"compound": "COc1ccc(C2=N[C@@H](c3ccc(Cl)cc3)[C@@H](c3ccc(Cl)cc3)N2C(=O)N2CCNC(=O)C2)c(OC(C)C)c1", "note": "[nutlin-3] (0.833333 µM)", "SARS-CoV-2 infection rate": "117% (inactive)"}, {"compound": "COc1ccc2c(c1)C(C(=O)N(Cc1ccc(N(C)C)cc1)c1ccc(C(C)C)cc1)CCC2", "note": "(stereo not drawn) (10 µM)", "SARS-CoV-2 infection rate": "85.5% (inactive)"}, {"compound": "OCC(CO)N[C@H]1C[C@](O)(CO)[C@@H](O)[C@H](O)[C@H]1O", "note": "[voglibose] (10 µM)", "SARS-CoV-2 infection rate": "106% (inactive)"}, {"compound": "Fc1ccccc1-c1nc2ccn(Cc3ccc(-c4ccc(C(F)(F)F)cc4C(F)(F)F)nn3)cc-2n1", "note": "[tegobuvir] (10 µM)", "SARS-CoV-2 infection rate": "102% (inactive)"}, {"compound": "Cc1ccc(NC(=O)C(C)C)cc1C1CCN(Cc2ccc(Oc3ccc(F)c(F)c3)cc2)CC1", "note": "(0.833333 µM)", "SARS-CoV-2 infection rate": "90.5% (inactive)"}, {"compound": "CN(CCOc1ccc(C[C@H](Nc2ccccc2C(=O)c2ccccc2)C(=O)O)cc1)c1ccccn1", "note": "(10 µM)", "SARS-CoV-2 infection rate": "70% (inactive)"}, {"compound": "Cc1cc(-c2nc(C(=O)Nc3cn(C4CCOCC4)nc3C(N)=O)co2)ccn1", "note": "(10 µM)", "SARS-CoV-2 infection rate": "118% (inactive)"}, {"compound": "CCCCCOc1ccc(-c2ccc(-c3ccc(C(=O)N[C@H]4C[C@@H](O)[C@@H](O)NC(=O)[C@@H]5[C@@H](O)[C@@H](C)CN5C(=O)[C@H]([C@@H](C)O)NC(=O)[C@H]([C@H](O)[C@@H](O)c5ccc(O)cc5)NC(=O)[C@@H]5C[C@@H](O)CN5C(=O)[C@H]([C@@H](C)O)NC4=O)cc3)cc2)cc1", "note": "[anidulafungin] (10 µM)", "SARS-CoV-2 infection rate": "110% (inactive)"}, {"compound": "C[C@]12CC[C@H](O)C[C@H]1CC[C@@H]1[C@@H]2C[C@@H](O)[C@]2(C)[C@@H](C3=CC(=O)OC3)CC[C@]12O", "note": "[digoxigenin] (0.833333 µM)", "SARS-CoV-2 infection rate": "99.5% (inactive)"}, {"compound": "O[C@@H]1CO[C@H]2[C@@H]1OC[C@@H]2O", "note": "[isosorbide] (10 µM)", "SARS-CoV-2 infection rate": "112% (inactive)"}, {"compound": "NCCCS(=O)(=O)O", "note": "[tramiprosate] (10 µM)", "SARS-CoV-2 infection rate": "104% (inactive)"}, {"compound": "C[C@H](Oc1cc(-c2cnn(C3CCNCC3)c2)cnc1N)c1c(Cl)ccc(F)c1Cl", "note": "[crizotinib-(S)] (0.833333 µM)", "SARS-CoV-2 infection rate": "99% (inactive)"}, {"compound": "Cc1ncc(NC(=O)c2ccc(CN3CCN(C)CC3)c(C(F)(F)F)c2)cc1Nc1nccc(-c2cccnc2)n1", "note": "[flumatinib] (10 µM)", "SARS-CoV-2 infection rate": "25.5% (active)"}, {"compound": "Oc1noc2c1CCNC2", "note": "[gaboxadol] (10 µM)", "SARS-CoV-2 infection rate": "106% (inactive)"}, {"compound": "CN1CCN(C(c2ccccc2)c2ccc(Cl)cc2)CC1", "note": "(stereo not drawn) [chlorcyclizine] (10 µM)", "SARS-CoV-2 infection rate": "102% (inactive)"}, {"compound": "N[C@@H](CCNCc1ccc(Cl)cc1)C(=O)N1CCCCC1", "note": "(10 µM)", "SARS-CoV-2 infection rate": "107% (inactive)"}, {"compound": "O=C1S/C(=C\\c2ccc(OCc3cccc(B(O)O)c3)cc2)C(=O)N1Cc1ccc(F)cc1", "note": "(10 µM)", "SARS-CoV-2 infection rate": "104% (inactive)"}, {"compound": "N[C@@H](C(=O)O)[C@@H](OCc1ccccc1)C(=O)O.N[C@H](C(=O)O)[C@H](OCc1ccccc1)C(=O)O", "note": "(10 µM)", "SARS-CoV-2 infection rate": "106% (inactive)"}, {"compound": "O=C1c2ccccc2C(=O)C1c1ccc(Br)cc1", "note": "[bromindione] (10 µM)", "SARS-CoV-2 infection rate": "93.5% (inactive)"}]}]}
